# Measurements published in ChEMBL document CHEMBL4296182, “CO-ADD screening of NIH NCI Diversity Set V”.
# For part of these data: Entries with a potency or affinity are not part of this list.
# Key:
# Staphylococcus aureus = assay: Antibacterial activity against Staphylococcus aureus MRSA ATCC 43300 (CO-ADD:GP_020); MIC in CAMBH media using NBS plates, by Resazurin F(560/590); format: functional; details: Concentration 20 uM, ASSAY_TEST Inhibition of Bacterial Growth, detection method Resazurin, Fluorescence (ex560/em590), MEDIA CAMHB, plate type 384well, CORNING #3640, time 18 hr
# Acinetobacter baumannii = assay: Antibacterial activity against Acinetobacter baumannii ATCC 19606 (CO-ADD:GN_034); MIC in CAMBH media using NBS plates, by Resazurin F(560/590); format: functional; details: Concentration 20 uM, ASSAY_TEST Inhibition of Bacterial Growth, detection method Resazurin, Fluorescence (ex560/em590), MEDIA CAMHB, plate type 384well, CORNING #3640, time 18 hr
# Escherichia coli = assay: Antibacterial activity against Escherichia coli ATCC 25922 (CO-ADD:GN_001); MIC in CAMBH media using NBS plates, by Resazurin F(560/590); format: functional; details: Concentration 20 uM, ASSAY_TEST Inhibition of Bacterial Growth, detection method Resazurin, Fluorescence (ex560/em590), MEDIA CAMHB, plate type 384well, CORNING #3640, time 18 hr
# Klebsiella pneumoniae = details: Concentration 20 uM; ASSAY_TEST Inhibition of Bacterial Growth; detection method Absorption (OD600); MEDIA CAMHB; plate type 384well; NBS; CORNING #3640; time 18 hr
# Candida albicans = details: 20 µM
# Cryptococcus neoformans = details: Concentration 20 uM; ASSAY_TEST Inhibition of Fungal Growth; detection method Resazurin; Absorption (OD600-OD570); plate type 384well; NBS; CORNING #3640
Structure (SMILES),Inhibition (Staphylococcus aureus),Inhibition (Acinetobacter baumannii),Inhibition (Escherichia coli),Inhibition (Klebsiella pneumoniae),Inhibition (Candida albicans),Inhibition (Cryptococcus neoformans)
CC(C)(C)C(=O)Nc1ccc(NC(=O)C(C)(C)C)cc1,-3.56%,6.93%,0.85%,26.03%,6.58%,1.66%
COc1ccccc1N=NNc1ccccc1OC,15.47%,-0.02%,3.88%,9.87%,2.77%,-8.49%
Cn1c(=O)c2c(nc(Oc3ccccc3)n2C)n(C)c1=O,7.55%,11.19%,-2.76%,19.27%,7.25%,-3.63%
O=C(Nc1cccc2c1N(C(=O)c1ccco1)CCC2)c1ccco1,23.38%,8.42%,4.6%,13.8%,-1.4%,-2.48%
CC(C)(C)c1ccc(NS(=O)(=O)c2ccc(N)cc2)cc1,8.8%,3.26%,-6.26%,16.84%,3.64%,-7.4%
Cn1c([N+](=O)[O-])cnc1N1CCN(c2nncs2)C1=O,0.67%,-10.23%,2.52%,15.88%,1.82%,-10.17%
COc1ccc(N/C=C2\C(=O)CCc3c2oc2cc(Cl)c(O)c(Cl)c32)cc1,7.05%,-14.01%,13.43%,4.7%,3.38%,-7.04%
CSC(=N)NS(=O)(=O)c1ccc(NC(C)=O)cc1,1.24%,-21.01%,12.78%,3.27%,0.03%,-9.44%
c1ccc(-c2nc[nH]c2-c2ccccc2)cc1,15.79%,-13.75%,11.94%,6.07%,-1.64%,-10.72%
O=[N+]([O-])c1ccc(NN=C(c2ccccc2)c2ccccc2)nc1,5.39%,-2.58%,13.19%,5.05%,3.51%,-2.84%
CC(=O)c1cc2c(cc1C)CCCC2(C)C,18.6%,-15.87%,11.58%,0.53%,-0.44%,-7.49%
CCOC(=O)Nc1ccc(C(=O)/C=C/c2ccccc2)cc1,8.55%,3.76%,-2.1%,17.43%,6.26%,-5.25%
O=C1Nc2ccccc2C1(c1ccc(O)cc1)c1ccc(O)cc1 [OXYPHENISATINE],24.64%,-10.84%,13.68%,5.85%,2.96%,-4.24%
COC(=O)Cc1[nH]c(O)nc1C(=O)OC,5.51%,-8.26%,3.06%,20.66%,-0.45%,-7.96%
Cc1ccc2nc(Cl)cc(=O)n2c1,3.79%,-0.85%,-11.05%,5.29%,1.34%,9.92%
c1ccc(Sc2ncccn2)nc1,20.57%,-8.37%,7.64%,5.74%,3.74%,-10.47%
Cc1c2cnccc2c(C)c2c1c1ccccc1n2CCOC(=O)c1ccccc1,-1.71%,14.72%,4.49%,5.61%,22.1%,-19.42%
CCOc1nsc(OCC)n1,10.98%,-19.84%,11.82%,-1.83%,5.3%,-10.38%
C=CCOc1c(CCC)cc(CCC)cc1C(N)=O,13.21%,14.83%,1.32%,19.26%,5.23%,-4.27%
CNC(=O)Nc1ccc(S(N)(=O)=O)cc1,-4.03%,14.32%,-4.85%,19.46%,3.31%,0.61%
COCC(=O)OC1CCn2c1nc1c2C(=O)C(C)=C(NC(C)=O)C1=O (stereo not drawn),9.15%,12.44%,-2.53%,8.02%,-3.01%,-13.92%
Oc1ncc(I)cc1I,37.5%,6.08%,2.67%,22.74%,4.4%,23.72%
COc1ccc(CN2CCOC2=O)cc1OC,2.93%,-8.7%,2.98%,20.13%,-0.97%,-5.16%
